Source: PubChem BioAssay (NCATS)
Results filed as inconclusive are left out. Values without a mark were called inactive. Active and inactive are the calls of the source. Calls come from the whole dose curve; as a rule, active = well fitted cell-killing curve with a large enough effect; inconclusive = small, poorly fitted or top-dose-only effect, or effect the other way; inactive = no such curve, though single readings can be large or run the other way.

experiment: qHTS of pediatric cancer cell lines to identify multiple opportunities for drug repurposing: Confirmatory screen for RD cells (AID 1347124); settings: RD rhabdomyosarcoma cell viability; series mostly up to 45.9 µM; activity change, negative = cytotoxic: at the top concentration;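 note: cells exposed to compound for 48 h before viability readout; nearly all actives have a fitted effect of over 65% in size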
Description: Drug repurposing or repositioning has been offered as a strategy for drug development in oncology programs. This approach has special potential for childhood cancers and other rare or orphan diseases, where the expected return on new drug development has been a disincentive to pharmaceuticals.
In this project we exploit the poly-pharmacology of drugs to discover new indications via phenotypic screening of a panel of 19 well-characterized cell lines derived from solid tumors seen in children and adolescents. The goal is to identify approved drugs with previously unrecognized anticancer properties that has the potential to reveal new mechanisms and biological processes involved in carcinogenesis or drug resistance. We employed a titration-based paradigm (quantitative high-throughput screening or qHTS), where all compounds were tested at multiple concentrations for their effect on cell viability. Concentration-response curves (CRCs) were derived directly from the primary screen, and both potency and efficacy values were used to identify compounds with robust bioactivity profiles. We screened the NIH Chemical Genomics Center (NCGC) Pharmaceutical Collection (NPC) and Mechanism Interrogation Plate (MIPE) small molecule collections of approved and investigational compounds against these cell lines; and measured metabolically active cells after 48 hours of compound treatment as a proxy for cell viability.
Assay Submitter: Nathalia J. Martinez, National Center for Advancing Translational Sciences, National Institutes of Health, Rockville, MD, USA; email: natalia.martinez@nih.gov
[1] Shen, M et al. Quantitative high-throughput phenotypic screening of pediatric cancer cell lines identifies multiple opportunities for drug repurposing. Oncotarget 2017 Dec 19;9(4):4758-4772. PMID 29435139.
The cells were obtained from University of North Carolina (UNC), Pediatric Preclinical Testing Program (PPT), and Coriell Institute (CI).
qHTS cell viability assay:
Cells were assayed in growth media at a density of 500-1,000 cells/well. Five microliters of cells were dispensed into 1,536-well, white, solid-bottom, TC-treated plates (Greiner Bio One) using a multidrop dispenser and incubated at 37 degrees C, 5% CO2, under a humidified atmosphere for 5 hours. Twenty-three nanoliters of compounds and controls (neutral control DMSO or positive control bortezomib at final concentration of 2.3 µM) were subsequently transferred by Kalypsys pintool. For primary screens, the MIPE collection was tested at 11-point dilutions (final concentrations range from 0.78 nM to 46 µM) and the NPC collection at 8-point dilutions (final concentrations range from 0.59 nM to 46 µM). Compounds tested in follow-up screens were assayed at 11-point dilutions. Cells were incubated for 48 hours, followed by addition of 3 µL of CellTiter-Glo (Promega). After a 15 min incubation at room temperature, samples were analyzed for luminescence intensity using a ViewLux High-throughput CCD imager equipped with clear filters.
% is set by controls: 0 for no effect and ±100 for the full control effect; potency is the fitted concentration of half-maximal effect.

For `COC(=O)C1=CCCN(C)C1`, which “activity change, negative = cytotoxic” value is on record?
Its value is 8.32%.

Which “activity change, negative = cytotoxic” value does the source give for `CCCCCCCCC(=O)NCc1ccc(O)c(OC)c1` here?
Its value is 6.03%.

Which Potency does the source give for `CC[n+]1c(-c2ccccc2)c2cc(N)ccc2c2ccc(N)cc21` here?
The Potency was 14.7 µM (active).

Which Potency does the source give for `C[C@@H]1C[C@@H]([C@H](O)CC2CC(=O)NC(=O)C2)C(=O)[C@@H](C)C1` here?
The Potency was 2.61 µM (active).

With `Cc1ccc([N+](=O)[O-])[c]2c1[O][Hg]2` as the molecule, how does the Potency read?
The Potency was 0.827 µM (active).

With `COc1ccc2c(C(=O)c3ccc(Cl)cc3)c(C)n(CC(=O)O)c2c1` as the molecule, how does the “activity change, negative = cytotoxic” value read?
The value was 11.8%.

For `CCCCCCCCCCCC[N+](C)(C)CCOc1ccccc1`, which Potency is on record?
The Potency was 18.5 µM (active).

Which Potency does the source give for `CN(C)C(=S)SSC(=S)N(C)C` here?
Its Potency is 16.5 µM (active).

With `C[C@@H]1O[C@@H](O[C@@H]2C=C3CC[C@@H]4[C@H](CC[C@]5(C)[C@@H](c6ccc(=O)oc6)CC[C@]45O)[C@@]3(C)CC2)[C@H](O)[C@H](O)[C@H]1O` as the molecule, how does the Potency read?
The Potency was 0.0033 µM (active).

With `ClC1=C(Cl)C2(Cl)C(CBr)CC1(Cl)C2(Cl)Cl` (stereo not given) as the molecule, how does the “activity change, negative = cytotoxic” value read?
The value was 11.4%.
